In PubChem BioAssay (EPA / NIEHS) one finds outcome and AC50 data, which are given here for 20 compounds.

“And” between values parts separate entries of the source, which are not always exact repeats. Equal entries are not always repeated. The source holds several records for some structures; these can differ, active in one and inactive in another. The source made the active and inactive calls. The calls were made as follows: active = hit-call score of the fitted dose curve at least 0.9, where 1 is the maximum; inactive = score below 0.9.

Read-out in assay [1]: Collagen I, COL1A1 (gene 1277)
Kind of assay: BSK_MyoF_CollagenI: BioMAP Diversity Plus: MyoF Assay for Collagen I Biomarker Activity (AID 2284238). The conditions noted are these: primary human lung fibroblasts. The essentials:
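ELISA readout of Collagen I after 24 h chemical treatment of primary human lung fibroblast cultures; gain of signal scored relative to DMSO vehicle baseline.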

Read-out in assay [2]: Collagen III, COL3A1 (gene 1281)
As to the kind of experiment: BSK_MyoF_CollagenIII: BioMAP Diversity Plus: MyoF Assay for Collagen III Biomarker Activity (AID 2284239). Particulars: primary human lung fibroblasts. The essentials: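 Lung fibroblast culture; 24 h compound exposure; collagen III by ELISA; gain-of-signal fit vs DMSO baseline.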

Read-out in assay [3]: Actin alpha 1 (ACTA1), ACTA1 (gene 58)
Kind of assay: BSK_MyoF_ACTA1: BioMAP Diversity Plus: MyoF Assay for Actin alpha 1 (ACTA1) Biomarker Activity (AID 2284244). Particulars: primary human lung fibroblasts. The essentials: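 Cells were exposed to chemical for 24 h before a-SMA levels were quantified by ELISA in human lung fibroblasts. Increases were fitted against DMSO as negative control; parallel SRB staining (0.1% after 10% TCA fixation, 560 nm) assessed cytotoxicity.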

Read-out in assay [4]: Interleukin 2 (IL2), IL2 (gene 3558)
Kind of assay: BSK_BT_xIL2: BioMAP Diversity Plus: BT Assay for Interleukin 2 (IL2) Biomarker Activity (AID 2284245). Particulars: primary human B cells with PBMC. The essentials:
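The BT system combines human B cells with peripheral blood mononuclear cells. Twenty-four hours after chemical dosing, secreted IL-2 was measured with xMAP bead technology, and responses were analyzed as increases over DMSO controls.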

Read-out in assay [5]: Basic fibroblast growth factor (bFGF), FGF2 (gene 2247)
Kind of assay: BSK_MyoF_bFGF: BioMAP Diversity Plus: MyoF Assay for Basic fibroblast growth factor (bFGF) Biomarker Activity (AID 2284246). Particulars: primary human lung fibroblasts. The essentials: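 Chemicals are added to human lung fibroblast cultures and incubated 24 h. bFGF is then measured by ELISA, while parallel cultures receive SRB staining for total protein as a cytotoxicity check. Data are fitted upward against DMSO.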

Read-out in assay [6]: Collagen IV, COL4A1 (gene 1282)
As to the kind of experiment: BSK_MyoF_CollagenIV: BioMAP Diversity Plus: MyoF Assay for Collagen IV Biomarker Activity (AID 2284247). The conditions noted are these: primary human lung fibroblasts. In outline:
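Human lung fibroblast system, 24 h chemical exposure. Endpoint: Collagen IV by ELISA, upward fit vs DMSO.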

Read-out in assay [7]: Vascular cell adhesion molecule 1 (VCAM1), VCAM1 (gene 7412)
As to the kind of experiment: BSK_BF4T_VCAM1: BioMAP Diversity Plus: BF4T Assay for Vascular cell adhesion molecule 1 (VCAM1) Biomarker Activity (AID 2284249). The conditions noted are these: primary human bronchial epithelial cells with fibroblasts. The essentials: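 Cell-surface VCAM-1 quantified by ELISA after 24 h chemical exposure of human bronchial epithelial/dermal fibroblast co-cultures, with SRB staining in parallel wells for cytotoxicity; DMSO baseline, positive-direction fitting.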

Read-out in assay [8]: Collagen I, COL1A1 (gene 1277)
Kind of assay: BSK_hDFCGF_CollagenI: BioMAP Diversity Plus: hDFCGF Assay for Collagen I Biomarker Activity (AID 2284250). Particulars: primary human foreskin fibroblasts. The essentials: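 Collagen I ELISA, primary human foreskin fibroblasts, 24 h chemical exposure, DMSO = negative control/baseline, positive fitting direction.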

Read-out in assay [9]: Plasminogen activator inhibitor-1 (PAI1), SERPINE1 (gene 5054)
As to the kind of experiment: BSK_KF3CT_PAI1: BioMAP Diversity Plus: KF3CT Assay for Plasminogen activator inhibitor-1 (PAI1) Biomarker Activity (AID 2284252). Particulars: primary human keratinocytes with fibroblasts. The essentials: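 Cells (human keratinocytes co-cultured with foreskin fibroblasts) are exposed to test chemical for 24 h. PAI-1 is then measured by ELISA and analysed for signal gain against DMSO.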

Read-out in assay [10]: Monocyte Chemoattractant Protein-1 (MCP1), CCL2 (gene 6347)
As to the kind of experiment: BSK_IMphg_MCP1: BioMAP Diversity Plus: IMphg Assay for Monocyte Chemoattractant Protein-1 (MCP1) Biomarker Activity (AID 2284253). The conditions noted are these: primary human endothelial cells with macrophages. The essentials:
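ELISA readout of MCP-1 at 24 hours in IMphg co-cultures of venular endothelial cells and macrophages, normalised to DMSO; parallel cultures stained with sulforhodamine B for overt cytotoxicity.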

Read-out in assay [11]: Interleukin-8 (IL8), CXCL8 (gene 3576)
Kind of assay: BSK_KF3CT_IL8: BioMAP Diversity Plus: KF3CT Assay for Interleukin-8 (IL8) Biomarker Activity (AID 2284254). The conditions noted are these: primary human keratinocytes with fibroblasts. In outline: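 IL-8 read-out: ELISA, 24 h post-dose, human skin primary co-culture (keratinocytes + foreskin fibroblasts). DMSO = baseline; positive-direction fit.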

Regarding `NC(=O)c1c(Cl)cccc1Cl`, the outcome in [1], in assay [2], in assay [3], in assay [4], in assay [5] and in [6] was inactive.
The term AC50 denotes the concentration at which the activity in the assay is half-maximal. Turning to `C=C1CC/C=C(\C)CC[C@@H]2[C@@H]1CC2(C)C`, the AC50 was 25.7 µM (active) in assay [1]; 30.1 µM (active) in assay [2]; 14.9 µM (active) in assay [3]; 34.7 µM (active) in assay [5]; 23.8 µM (active) in assay [6]. For the same compound, in assay [4], the result was inactive.
For the compound `O=C(O)C(F)(F)C(F)(F)C(F)(F)C(F)(F)C(F)(F)C(F)(F)C(F)(F)C(F)F`, the outcome in assay [1], in assay [2], in assay [3], in assay [4], in assay [5] and in [6] was inactive. Besides, the outcome in assay [7], in assay [8], in [9], in assay [10] and in assay [11] was inactive. For the same compound, the AC50 in assay [7] is 2.3 µM (active).
Take `C=C(F)C(=O)OC(C(F)(F)F)C(F)(F)F`: the outcome in assay [1], in assay [2], in [3], in assay [4], in [5] and in assay [6] was inactive. Moreover, the outcome in assay [7], in assay [8], in [9], in assay [10] and in [11] was inactive.
For `CCn1cc(C(=O)O)c(=O)c2ccc(C)nc21`, the result in [8], in assay [9] and in assay [11] was inactive.
In the case of `CCC(=O)OCC=Cc1ccccc1`, the result in assay [1], in assay [2], in assay [3], in [4], in assay [5] and in assay [6] was inactive.
On to `CC=CC(=O)C1=C(C)C=CCC1(C)C`, for which the outcome in assay [1], in [2], in assay [3], in assay [4], in assay [5] and in [6] was inactive.
Consider `CC(=O)OCC=C(C)CCC=C(C)CCC=C(C)C`, for which the result in assay [1], in [2], in [3], in assay [5] and in [6] was inactive. Also, the AC50 in assay [4] was 36.4 µM (active).
Turning to `CC(=O)OC(C)(C)C1CC=C(C)CC1` (stereo unspecified), the result in [1], in assay [2], in assay [3], in [4], in [5] and in [6] was inactive.
`CCCCCCCCCC(=O)OCC`: the outcome in assay [1], in assay [2], in [4], in [5] and in [6] was inactive. Besides, the AC50 in assay [3] is 26.9 µM (active).
As to `O=C(O)C(F)(F)OC(F)(F)C(F)(F)OC(F)(F)C(F)(F)C(F)(F)C(F)(F)F`, the AC50 in assay [1] is 30 µM (active) and 31.8 µM (active); in assay [2], 42.2 µM (active) and 44.1 µM (active); in [6] it was 43.5 µM (active) and 38.4 µM (active); in assay [11] it was 42.7 µM (active). In addition, the result in assay [3], in assay [4], in assay [5], in assay [7], in assay [8] and in assay [9] was inactive. Besides, the outcome in assay [10] and in assay [11] was inactive.
In the case of `CC1(C)[C@H](C=C(Cl)Cl)[C@H]1C(=O)OCc1cccc(Oc2ccccc2)c1`, the outcome in [1], in assay [2], in assay [3], in assay [4], in [5] and in [6] was inactive.
Consider `CC(=O)c1ccc(C)cc1`, for which the outcome in assay [8], in assay [9] and in [11] was inactive.
In the case of `C=C(C)C(=O)OCCC(F)(F)C(F)(F)C(F)(F)C(F)(F)C(F)(F)C(F)(F)C(F)(F)C(F)(F)F`, the outcome in assay [1], in assay [2], in assay [3], in [4], in assay [5] and in [6] was inactive. For the same compound, the outcome in assay [7], in assay [8], in assay [9], in [10] and in assay [11] was inactive.
`O=S(=O)(O)C(F)(F)C(F)(F)OC(F)(F)C(F)(F)F`: the result in assay [1], in assay [2], in [3], in assay [4], in assay [5] and in [6] was inactive. Moreover, the result in assay [7], in [8], in assay [9], in assay [10] and in assay [11] was inactive.
On to `CC(=O)CCC=C(C)CCC=C(C)C`, for which the outcome in assay [2], in [3], in assay [4], in assay [5] and in assay [6] was inactive.
On to `CCCO[Si](OCCC)(OCCC)OCCC`, for which the result in assay [8], in assay [9] and in [11] was inactive.
Turning to `CC(C)(CO)CO`, the outcome in assay [8], in [9] and in assay [11] was inactive.
As to `c1ccc(OCCOc2ccccc2)cc1`, the outcome in assay [8], in assay [9] and in assay [11] was inactive.
Regarding `COc1ccccc1NC(=O)CC(C)=O`, the outcome in [1], in assay [2], in assay [3], in assay [4], in assay [5] and in assay [6] was inactive.
